# Source: PubChem BioAssay (NCATS)
# Results filed as inconclusive are left out. Where a call stands in place of a potency, no number is given. The source made the active and inactive calls. The call rests on the fitted dose curve; in most records, active means well fitted inhibition curve with a large enough effect; inconclusive means small, poorly fitted or top-dose-only effect; inactive means flat fitted curve, though single readings scatter.
# Biological target: Calcium and integrin-binding protein 1 (Homo sapiens) (UniProt Q99828)
# Sequence (Q99828 whole entry, looked up): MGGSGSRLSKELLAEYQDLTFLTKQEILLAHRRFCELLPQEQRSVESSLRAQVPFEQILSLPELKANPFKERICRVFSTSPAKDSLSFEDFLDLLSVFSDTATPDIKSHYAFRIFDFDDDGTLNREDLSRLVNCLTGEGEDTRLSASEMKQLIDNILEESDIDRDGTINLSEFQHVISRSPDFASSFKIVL
# Test: Primary qHTS for Identification of Calcium Integrin Binding Protein 1 (CIB1) Competitor (AID 1508620);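 further: GST tagged CIB1 binding a fluorescein labelled alphaIIb integrin peptide tracer; top concentration of the series differs between compounds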
# Settings: CIB1-GST / FITC-alphaIIb peptide fluorescence polarization; series mostly up to 114 µM
# Procedure, shortened: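 CIB1-GST (1 uM final) and compound incubated 15 min at room temperature before adding FITC-alphaIIb peptide tracer (100 nM final). Competition for binding read by fluorescence polarization (ex 480, em 540) after another 15 min at room temperature.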
row,Structure (SMILES),Potency
1,c1nc(N2CCC(N3CCCC3)CC2)c2cc(-c3ccc4c(c3)OCO4)ccc2n1,inactive
2,O=C(Nc1cncnc1)c1cccs1,inactive
3,O=C1Nc2ccc(Cl)cc2/C1=C\c1cc(Cl)c(O)c(Cl)c1,inactive
4,CC(=O)Nc1ccc(-c2csc(N3CCC(C(N)=O)CC3)n2)cc1,inactive
5,O=C(NCc1ccccc1)Nc1nnc(-c2ccncc2)s1,inactive
6,COc1cc(OC)c2c(c1)OC(=O)CC2c1ccc2c(c1)OCO2 (stereo not drawn),inactive
7,CC(C)(C)OC(=O)N1CCN(c2ccc(NCc3ccc(-c4ccc(C#N)cc4)nc3)cc2)CC1,inactive
8,Cn1nnnc1Sc1ncnc2scc(-c3cccc(Cl)c3)c12,inactive
9,COc1ccc(C2Nc3ccccc3C(=O)N2CCCN(C)C)cc1COc1c(C)cc(NC(C)=O)cc1C (stereo not drawn),inactive
10,COc1cc(O)c(C(CC(=O)N2CCCC(c3ccccc3)C2)c2ccc3c(c2)OCO3)c(OC)c1 (stereo not drawn),inactive
11,O=S(=O)(Nc1cccc2cccnc12)c1ccc(Br)s1,inactive
12,O=C1c2ccccc2C(=O)N1c1noc2ccccc12,inactive
13,Cc1ccc(CNc2ncc(N3CCCCC3)cn2)cc1,inactive
14,O=S(=O)(c1ccccc1)N1CCN(c2nc(C3CC3)nc3ccccc23)CC1,inactive
15,Cn1c2cc(C(=O)O)sc2c2cnn(Cc3ccccc3F)c(=O)c21,inactive
16,Cc1cnc(-c2ccccc2C(C)C)nc1NCc1ccc(-c2nn[nH]n2)cc1,inactive
17,O=S(=O)(NCCNc1nc(-c2ccco2)nc2ccccc12)c1ccccc1,inactive
18,Cc1cc(C)nc(NC(=S)N2CCN(c3noc4ccccc34)CC2)c1,inactive
